Test results: ChEMBL document CHEMBL4888484, “Replenishing the malaria drug discovery pipeline: Screening and hit evaluation of the MMV Hit Generation Library 1 (HGL1) against asexual blood stage Plasmodium falciparum ,using a nano luciferase reporter read-out” (2022)
Out of some 150,000 compounds screened, about 540 (0.36%) showed an effect of 50% or more. The list comes from a sample in which strong results are over-represented; it also holds similar structures and randomly drawn compounds.

Tested on: Plasmodium falciparum
Experiment: Primary screen in NF54 nanoGlo assay, in single point, at 2uM, 72h; a lower Z score goes with more inhibition
Format: functional, Erythrocyte
Details: timepoint 72 hour

| Structure (SMILES) | % Inhibition [%] | Z score |
| --- | --- | --- |
| CCOC1CC(NC2CC(c3ccc(F)cc3)C2)C12CCC2 (configuration not stated) | 85 | -15.92 |
| CCOc1ccc(C2c3[nH]c4ccccc4c3C[C@H]3C(=O)N(C4CCCCCCC4)CC(=O)N23)cc1OC (some centres not stated) | 12 | -1.52 |
| Cc1ccc(OCC(=O)Nc2noc(-c3ccc(F)cc3)n2)cc1 | -8 | 1.23 |
| N#Cc1cccc(-c2ccnc(N[C@H]3CO[C@H]4[C@@H]3OC[C@@H]4NC(=O)c3ccc(C(F)(F)F)cc3)n2)c1 | -7 | 1.07 |
| O=C(Nc1c(C(=O)Nc2ccc(F)c(F)c2)oc2ccccc12)c1cc2ccccc2o1 | -13 | 2.46 |
| COc1ccc(-c2cncc(CN3CCCC3)c2)cc1OC | -9 | 1.71 |
| CC(=O)Nc1ccc(S(=O)(=O)NC2(c3nc(C)no3)CCCCC2)cc1 | -3 | 0.55 |
| Cc1c(C2=NO[C@H]3C(=O)N(c4ccc5ccccc5c4)C(=O)[C@@H]23)cnn1C | 50 | -5.99 |
| CN(Cc1ccsc1)C(=O)c1cccs1 | -2 | 0.22 |
| CCC(C)(C)NC(=O)Cn1c(C)ccc(NS(=O)(=O)c2ccc(C)cc2)c1=O | -4 | 0.69 |
| CC(=O)Nc1ccc(C)cc1S(=O)(=O)N1CC=C(c2c(C)n(Cc3ccc(Cl)cc3)c3ccccc23)CC1 | -14 | 1.87 |
| O=C1C[C@@H](c2ccccc2)N(Cc2ccncc2)CCCNCCN1 | -9 | 1.07 |
| Cc1cc(C)nc(O[C@H]2CCCN(C(=O)c3cccn(C)c3=O)C2)n1 | -2 | 0.22 |
| O=c1[nH]c2ccsc2c(=O)n1CCc1ccccc1 | 33 | -4.74 |
| Cc1ccc(-c2cc(C(=O)Nc3ncccc3Cl)c3ccccc3n2)s1 | 3 | -0.34 |
| Cc1cc([C@H](Nc2ccccn2)c2ccccc2)c(NC(=O)c2ccccc2)s1 | 31 | -0.7 |

| Structure (SMILES) | % Inhibition [%] | Z score |
| --- | --- | --- |
| CC(=O)Nc1ccc2nc(N3CCC(C(=O)N4CCC(N5CCCCC5)CC4)CC3)cc(C)c2c1 | 10 | -1.6 |
| c1ccc2c[n+](Cc3ccc4ccccc4n3)ccc2c1 | 59 | -7.39 |
| Cc1ccc2[nH]c3c(c2c1)CN(C)CCC3 | 4 | -0.52 |
| CCNCc1cccc(Cl)c1Cl | 4 | -0.5 |
| COc1ccc([C@@H](CC(=O)N2CCCC2)c2cn(Cc3ccccc3)c3ccccc23)cc1 | -8 | 0.98 |
| CCc1cc(NC(=O)C2CN(C(=O)C3CCCCC3)C2)n(C)n1 | -13 | 2.45 |
| O=C(CCCc1ccccc1)Nc1cc(C2CC2)nn1-c1nc(-c2ccccc2)cc(=O)[nH]1 | 54 | -8.76 |
| O=C(Nc1ccc(Br)cn1)c1ccc(-c2ccc(Cl)c(Cl)c2)o1 | 31 | -3.51 |
| CC(C)[C@H](NC(=O)[C@H](Cc1ccccc1)n1cnnn1)c1nc2ccccc2[nH]1 | -15 | 1.85 |
| NC(=O)[C@@H]1CN(Cc2ncc(C(F)(F)F)s2)CCO1 | -12 | 1.56 |
| O=C(NC1CCc2[nH]cnc2C1)N[C@@H]1CCCc2ccccc21 (some centres not stated) | 4 | -0.51 |
| CC(=O)Nc1ccc(-c2cn(C)c[n+]2C)cc1 | -42 | 4.97 |
| Cc1nc(C(=O)Nc2[nH]c(=O)ncc2F)c(-c2ccccc2)o1 | 80 | -7.61 |
| O=C(c1cc(-c2ccccc2)n[nH]1)N1CCC(N2CCC(Oc3ccccc3F)CC2)CC1 | -12 | 1.48 |
| CC1(CO)CCCC1NCC(C)(O)C(F)(F)F (configuration not stated) | 33 | -3.73 |
